The campaign covered roughly 5,500 compounds. About 2,000 (36%) were called active. Another 18% or so got no clear call; they are omitted. No stated cut-off is given here; in the data, active means normalized growth mostly below about 0.91 (no sharp cut-off); inconclusive means no clear call, values can overlap the other calls; inactive means mostly above about 0.92. This is one part of the list.
Assay: chemical genetic growth profiling, strain panel (AID 1159580);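 further: tested at 20 µM; growth read once vehicle control cultures reached saturation at 30 °C; 1 = growth at the plate median or of vehicle wells; lower values mean less growth of the strain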
Conditions: S. cerevisiae deletion strains, growth OD

Measured: normalized growth

CCCc1c(OCCCOc2ccc(OCC(=O)O)cc2)ccc(C(C)=O)c1O
inactive: locus YAL040C, strain CLN3, active compounds read low 0.942 | locus YCL061C, strain MRC1 (second series), active compounds read low 0.999 | locus YDR150W, strain NUM1, active compounds read low 0.997 | locus YDR363W, strain ESC2, active compounds read low 1.01 | locus YER002W, strain NOP16, active compounds read low 1.04 | locus YMR263W, strain SAP30, active compounds read low 1.01 | locus YNL175C, strain NOP13, active compounds read low 0.98 | locus YNL197C, strain WHI3, active compounds read low 0.987 | locus YNL224C, strain SQS1, active compounds read low 0.963 | locus YNL322C, strain KRE1, active compounds read low 1.01 | locus YOR083W, strain WHI5 (second series), active compounds read low 0.914 | locus YPL241C, strain CIN2, active compounds read low 1

Reference: PubChem BioAssay AID1159580 (chemical genetic matrix, 2015)
